These results are taken from PubChem BioAssay AID2685 (National Center for Advancing Translational Sciences (NCATS), 2010).

About 2,100 (0.66%) of roughly 320,000 compounds were called active. Inconclusive results (about 53%) are left out. Calls follow the shape of the dose curve; as a rule, active = well fitted inhibition curve with a large enough effect in the signal ratio, with a control signal flat (not every such curve was filed as active); inconclusive = small, poorly fitted or top-dose-only effect, or effect the other way, or a change in a side signal; inactive = flat fitted curve, though single readings scatter; the % refers to the signal ratio. The entries come from a sample that favours actives as a whole.
Potency is read from the fitted curve at half-maximal effect.

The nature of this experiment: qHTS Assay for Lipid Storage Modulators in Drosophila S3 Cells.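 As to cell number change: cells counted by Cell Tracker Red CMTPX staining in the red channel.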 As to lipid storage change, negative = inhibition: % is scaled to controls: 0 for no effect and ±100 for the full control effect. Particulars: BODIPY lipid droplet fluorescence, 18-24 h, cells fed with added oleic acid; cell number change: measured here: cell count max response; series mostly up to 46.1 µM; lipid storage change, negative = inhibition: at the top concentration. A digest of the protocol: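 Laser-scanning cytometry quantifies lipid droplet accumulation (500–530 nm total intensity; droplet/cell object ratio) in oleic acid-fed (400 uM added) Drosophila S3 cells treated with a concentration series. 20 uM Triacsin C defined 100% inhibition.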
A general note: In qHTS, concentration-response curves come from the screen itself.
Regarding `COc1cccc(N(C(=O)CS(=O)CC(=O)Nc2ccc(F)cc2)C(C(=O)NC2CCCCC2)c2cccs2)c1` (stereo not given), the “lipid storage change, negative = inhibition” value is -10.8% (inactive) and the cell number change was -4.8%. Regarding `Cc1cc(C)cc(NC(=O)N2CCN(S(C)(=O)=O)CC2)c1`, the “lipid storage change, negative = inhibition” value is 14.6% (inactive) and the cell number change was 5.38%. On to `Cc1cc2occ(CC(=O)Nc3nccs3)c2cc1C(C)C`, for which the molecule was classed as inactive. Regarding `CCc1cccc2c(C(=O)COC(=O)c3cccc(S(=O)(=O)N(C)C4CCCCC4)c3)c[nH]c12`, the “lipid storage change, negative = inhibition” value is -20% (inactive) and the cell number change was 6.53%. Turning to `CC(=O)OCCn1c(C)[n+](CCOC(C)=O)c2cc(Cl)c(Cl)cc21`, the “lipid storage change, negative = inhibition” value is 3.84% (inactive) and the cell number change was found to be 13.2%.

For `O=C(/C=C/c1cccc([N+](=O)[O-])c1)N1CCN(c2ccc(F)cc2)CC1`, the Potency was 20.6 µM (active) and the cell number change is 2.7%. With `COc1ccc(C2CC(c3ccccc3)=NN2C(=O)CSc2ncccn2)cc1` (stereo not given), the Potency is 18.4 µM (active) and the cell number change was -10.6%. In the case of `O=C(Nc1nc(-c2cccs2)c(C(=O)C(F)(F)F)s1)c1ccccc1`, the “lipid storage change, negative = inhibition” value was -1.08% (inactive). Turning to `COc1ccc(-c2csc(NC(=O)c3cccc(N4C(=O)CCC4=O)c3)n2)cc1OC`, the “lipid storage change, negative = inhibition” value was -8.17% (inactive) and the cell number change was 19.9%. In the case of `O=C(COC(=O)COc1ccccc1)NC1CCCC1`, the “lipid storage change, negative = inhibition” value is 10.1% (inactive) and the cell number change was -5.97%.

Turning to `O=C(Nc1ccc(C(=O)N2CCOCC2)cc1)Nc1cccc(Cl)c1`, the “lipid storage change, negative = inhibition” value is 14.8% (inactive) and the cell number change stood at 5.64%.

For the molecule `O=C(CN1C(=O)c2ccccc2C1=O)Nc1ccc(-c2nc3ccccc3o2)cc1`, the molecule was called inactive.

As for `CC(=O)C1=C(Nc2ccccc2)CC(C)(O)C(C(C)=O)C1c1ccccc1` (stereo not given), the “lipid storage change, negative = inhibition” value was 5.22% (inactive) and the cell number change was 6.32%. On the same counts, the results for `CCc1ccc(CNC(=O)C2CCN(S(=O)(=O)N3CC(C)CC(C)C3)CC2)cc1` (stereo not given) are -15.9% (inactive) and 14.3%.

For `Cc1cc(=O)[nH]c(N/N=C/c2ccc(Cl)cc2Cl)n1`, the result was inactive and the cell number change was 3.1%.

Turning to `COc1ccc(C2NN=C(c3ccc(C)cc3)S2)cc1` (stereo not given), the “lipid storage change, negative = inhibition” value is 2.54% (inactive) and the cell number change worked out at 14.2%.

As to `COC(=O)C1C2C=CC3(CN(C(C)c4ccc(OC)cc4)C(=O)C13)O2` (stereo not given), the Potency was 16.4 µM (active) and the cell number change was -5.31%.

With `O=C(NC1CCCC1)C(c1c(F)cccc1Cl)N(C(=O)c1csnn1)C1CC1` (stereo not given), the Potency is 16.4 µM (active) and the cell number change is -12.9%. For `COc1ccc(C(=O)OCc2cc(C)ccc2C)cc1S(=O)(=O)N1CCCC1`, the Potency was 0.082 µM (active) and the cell number change is -10.2%. Regarding `C[C@H](NC(=O)CCCOc1ccc(Cl)cc1Cl)c1nnc2ccccn12`, the Potency is 18.4 µM (active) and the cell number change was 5.34%. In the case of `CCCN(C(=O)c1ccc([N+](=O)[O-])c(C)c1)c1c(N)n(Cc2ccccc2)c(=O)[nH]c1=O`, the “lipid storage change, negative = inhibition” value is -11% (inactive) and the cell number change was determined as -21.6%. `N=C1/C(=C\c2ccc(-c3cccc(Cl)c3)o2)C(=O)N=C2SC=C(c3ccccc3)N12`: the “lipid storage change, negative = inhibition” value is 4.02% (inactive) and the cell number change is -13.8%. Turning to `CC(=O)c1ccc(NC(=O)Nc2ccc(S(=O)(=O)N3CCCC3)cc2)cc1`, the Potency was 9.2 µM (active) and the cell number change is -4.34%.

In the case of `CC(=O)Nc1ccc(S(=O)(=O)Nc2nccc(C3Cc4ccccc4C(=O)O3)n2)cc1` (stereo not given), the Potency is 14.6 µM (active) and the cell number change is -1.08%. For the molecule `CCn1nc(C)cc1C(=O)N1CCc2c([nH]c3ccccc23)C1c1cc(F)ccc1F` (stereo not given), the molecule was classed as inactive and the cell number change was found to be 8.47%. Consider `CC(=O)c1ccc(NC(=S)N2CCC(Cc3ccccc3)CC2)cc1`, for which the “lipid storage change, negative = inhibition” value was -2.69% (inactive) and the cell number change is -2.62%. Take `COc1ccc(C2CC(c3ccc4ccccc4c3OC(C)=O)=NN2C(=O)/C=C/c2ccccc2)cc1` (stereo not given): the Potency is 6.51 µM (active) and the cell number change was determined as -4.95%. For the molecule `O=C(CN1C(=O)CCS(=O)(=O)c2ccccc21)Nc1cccc(Cl)c1`, the “lipid storage change, negative = inhibition” value was 0.523% (inactive) and the cell number change came out at -9.4%.

With `COc1ccc(CC(=O)NCC(=O)N/N=C/c2c[nH]c3ccccc23)cc1`, the “lipid storage change, negative = inhibition” value is 27.6% (inactive) and the cell number change was 14.2%. For `CN(C)c1ccc(/C=C2\SC(=O)N(CC(O)Cn3c4ccccc4c4ccccc43)C2=O)cc1` (stereo not given), the result was inactive and the cell number change was 1.42%. For the molecule `COc1ccc(C2(C(=O)NCc3ccccc3Cl)CCOCC2)cc1OC`, the “lipid storage change, negative = inhibition” value was 0.89% (inactive) and the cell number change is -6.59%. Turning to `CC(CSc1nnnn1-c1ccccc1)Cn1c(N2CCN(C)CC2)nc2c1c(=O)[nH]c(=O)n2C` (stereo not given), the “lipid storage change, negative = inhibition” value is 4.96% (inactive) and the cell number change was -4.1%. Consider `CCN(CC)S(=O)(=O)c1ccc(S(=O)(=O)N2CCCC2)cc1`, for which the “lipid storage change, negative = inhibition” value is -3.92% (inactive) and the cell number change was 4.33%. As to `Cc1cc(C)c(S(=O)(=O)Nc2ccccc2C(=O)N2CCOCC2)c(C)c1`, the Potency is 25.9 µM (active) and the cell number change was -34.8%. For `O=C(N/N=C/c1cccc([N+](=O)[O-])c1)c1ccc(Br)cc1`, the “lipid storage change, negative = inhibition” value is -16.9% (inactive) and the cell number change stood at 0.144%.

In the case of `CCCOC(=O)CCCC[C@H]1SC[C@@H](NC(=O)OC)[C@H]1NC(=O)OC`, the “lipid storage change, negative = inhibition” value is 3.15% (inactive) and the cell number change was 5.48%. Regarding `O=S(=O)(Nc1nnc(C2CCCCC2)s1)c1ccc(F)cc1`, the “lipid storage change, negative = inhibition” value is -48.6% (inactive) and the cell number change was -12.8%.

For `C[N+]1(CCC(=O)c2ccccc2)CCCCC1`, the “lipid storage change, negative = inhibition” value was -1.35% (inactive) and the cell number change was 3.5%. `Cc1ccc(CSCCNS(=O)(=O)c2ccc([N+](=O)[O-])cc2)cc1`: the “lipid storage change, negative = inhibition” value was 15.8% (inactive). The same measure, in the same setting: then `COc1cccc(NC(=S)NCc2cccnc2)c1`, with -1.84% (inactive). For the molecule `COc1ccc(S(=O)(=O)Oc2ccc(C(=S)N3CCOCC3)cc2OC)cc1`, the result was inactive and the cell number change was -13.8%. On to `O=C(NCc1ccco1)C1(c2ccc(Cl)cc2)CCCC1`, for which the “lipid storage change, negative = inhibition” value is 1.83% (inactive) and the cell number change was 17%. In the same order, the values of `O=C(O)CN1C(=O)CSc2ccccc21` are -0.578% (inactive) and 2.34%.

As to `CCN(CC)c1ccc(C(=O)OCC(=O)Nc2cc3oc4ccccc4c3cc2OC)cc1`, the “lipid storage change, negative = inhibition” value was 9.28% (inactive) and the cell number change came out at -0.812%. Take `N#Cc1nc(-c2cccc3ccccc23)oc1NCC#CCOC(=O)c1cccs1`: the Potency is 14.6 µM (active) and the cell number change was -10.2%.

Take `CCOC(=O)c1nc(Nc2ccc(C(C)=O)cc2)c2ccccc2n1`: the molecule was called inactive and the cell number change was found to be -13.6%. As for `O=C(O)CCC(=O)Nc1ccc(OCC2CCCO2)cc1` (stereo not given), the “lipid storage change, negative = inhibition” value is -2.25% (inactive) and the cell number change was 20.5%. Turning to `CS(=O)(=O)Nc1ccc(S(=O)(=O)NCCc2ccccc2)cc1`, the call was inactive.
